Results reported in PubChem BioAssay (NCATS).
Results filed as inconclusive are left out. The source made the active and inactive calls. Calls follow the shape of the dose curve; as a rule, active = well fitted cell-killing curve with a large enough effect; inconclusive = small, poorly fitted or top-dose-only effect, or effect the other way; inactive = no such curve, though single readings can be large or run the other way.

Assay: Quantitative High-Throughput drug screen in 47 multiple myeloma cell lines against the NCATS MIPE library collection: VP6_DJ cell viability assay (AID 1919867); also: nearly all actives have a fitted effect of over 40% in size
Details: ATP luminescence, 48 h; series mostly up to 45.8 µM; viability (% of DMSO): at the top concentration
Excerpt: PI: Beverly A. Mock Ph.D.
Laboratory of Cancer Biology and Genetics,
Center for Cancer Research, National Cancer Institute,
National Institute of Health, Bethesda, Maryland
Drug resistance and disease progression are common in multiple myeloma (MM) patients, underscoring the need for new therapeutic combinations. […] We hypothesized that effective combinations would reduce MYC expression and enhance p16 activity. […] These preclinical data identify potentially useful drug combinations for evaluation in drug-resistant MM and reveal potential mechanisms of combined drug sensitivity.
Described herein is the primary MIPE qHTS used to cherrypick compounds. Validated compounds were then further tested for potential synergistic activiy.
[1] Peat TJ, Gaikwad SM, Dubois W, Gyabaah-Kessie N, Zhang S, Gorjifard S, Phyo Z, Andres M, Hughitt VK, Simpson RM, Miller MA, Girvin AT, Taylor A, Williams D, D'Antonio N, Zhang Y, Rajagopalan A, Flietner E, Wilson K, Zhang X, Shinn P, Klumpp-Thomas C, McKnight C, Itkin Z, Chen L, Kazandijian D, Zhang J, Michalowski AM, Simmons JK, Keats J, Thomas CJ, Mock BA. Drug combinations identified by high-throughput screening promote cell cycle transition and upregulate Smad pathways in myeloma. Cancer Lett. 2023 Aug 1;568:216284. doi: 10.1016/j.canlet.2023.216284. Epub 2023 Jun 24. PMID: 37356470; PMCID: PMC10408729.
SEQUENCE No. (e.g., 1, 2, 3, etc.); […] (e.g., Cells, Incubation, Reagent, etc.); VALUE and DESCRIPTION.
1; Cells; 5 uL; white, solid bottom 1536-well Greiner assay plate.
2; Compounds; 23 nL; Kalypsis pin tool (Wako USA) equipped with a 1536-well pin head to transfer to the assay plates.
3; Incubation; 48 hours; 37C incubation.
4; Reagent;5uL; CellTiter Glo (Promega).
5; Detector; 425V; Luminescence; Viewlux PerkinElmer.
NOTES (numbers refer to Sequence numbers above)
1. The cell-based screening methods employed in this study were like those previously published. Briefly, the corresponding myeloma cell lines were screened in 1,536-well plates with 500 cells, 5-uL per well for inhibition of cell viability (assessed by measuring ATP levels with CellTiterGlo).
2. NCATS MIPE 4.0 library of approved and investigational drugs were added using the Kalypsis pin tool. Wells treated with DMSO only for 100% viability and media only for 0% viability were used as controls.
3. The assay plates were covered and incubated for 48 hours in a 37C, 5% CO2 incubator with controlled humidity.
4. After 48 hours, CellTilter-GloTM luminescent substrate mix (Promega) reagent was added to the assay plate and plates we incubated for 5 min at room temperature.
5. Signal was measured as median relative luminescence units on a ViewLux (PerkinElmer) multiplate reader.
[1] Heske CM, Davis MI, Baumgart JT, Wilson K, Gormally MV, Chen L, Zhang X, Ceribelli M, Duveau DY, Guha R, Ferrer M, Arnaldez FI, Ji J, Tran HL, Zhang Y, Mendoza A, Helman LJ, Thomas CJ. Matrix Screen Identifies Synergistic Combination of PARP Inhibitors and Nicotinamide Phosphoribosyltransferase (NAMPT) Inhibitors in Ewing Sarcoma. Clin Cancer Res. 2017 Dec 1;23(23):7301-7311. doi: 10.1158/1078-0432.CCR-17-1121. Epub 2017 Sep 12. PMID: 28899971; PMCID: PMC6636827.
Potency is read from the fitted curve at half-maximal effect.

| Structure (SMILES) | Potency | viability (% of DMSO) |
| --- | --- | --- |
| O=c1c(O)c(-c2ccc(O)c(O)c2)oc2cc(O)cc(O)c12 | 16.6 µM (active) |  |
| O=c1[nH]cc(F)c(=O)[nH]1 | 5.9 µM (active) |  |
| CC[C@@]1(O)C(=O)OCc2c1cc1n(c2=O)Cc2cc3c(CN(C)C)c(O)ccc3nc2-1 | 1.48 µM (active) |  |
| N[C@@H](Cc1c[nH]c2ccc(O)cc12)C(=O)O | 16.6 µM (active) |  |
| CC(=O)OCC(CCn1cnc2cnc(N)nc21)COC(C)=O |  | 118% (inactive) |
| O=C1N(c2ccccc2)c2ccccc2C1(Cc1ccncc1)Cc1ccncc1 | 20.9 µM (active) |  |
| CNCCCC12CCC(c3ccccc31)c1ccccc12 | 20.9 µM (active) |  |
| Cc1cc(C(C)(C)C)c(O)c(C)c1CC1=NCCN1 |  | 124% (inactive) |
| CN(Cc1cnc2nc(N)nc(N)c2n1)c1ccc(C(=O)N[C@@H](CCC(=O)O)C(=O)O)cc1 | 0.0662 µM (active) |  |
| O=C1Cc2cc(CCN3CCN(c4nsc5ccccc45)CC3)c(Cl)cc2N1 | 16.6 µM (active) |  |
| CN1CCN2c3ccccc3Cc3ccccc3C2C1 (stereo not given) | 3.72 µM (active) |  |
| O=C(Nc1ccc([N+](=O)[O-])cc1Cl)c1cc(Cl)ccc1O | 0.743 µM (active) |  |
| OCCN1CCN(CCCN2c3ccccc3Sc3ccc(C(F)(F)F)cc32)CC1 | 16.6 µM (active) |  |
| OCCN(CCO)c1nc(N2CCCCC2)c2nc(N(CCO)CCO)nc(N3CCCCC3)c2n1 | 23.5 µM (active) |  |
| CC(C(=O)O)c1cccc(C(=O)c2ccccc2)c1 (stereo not given) | 14.8 µM (active) |  |
| COc1ccc(C2CNC(=O)C2)cc1OC1CCCC1 (stereo not given) | 14.8 µM (active) |  |
| CC(CCc1ccc(O)cc1)NCCc1ccc(O)c(O)c1 (stereo not given) | 16.6 µM (active) |  |
| CN1CCC(=C2c3ccccc3C=Cc3ccccc32)CC1 | 16.6 µM (active) |  |
| O=C(C1CCCCC1)N1CC(=O)N2CCc3ccccc3C2C1 (stereo not given) |  | 149% (inactive) |
| COc1ccc2c(c1)c(CC(=O)O)c(C)n2C(=O)c1ccc(Cl)cc1 | 20.9 µM (active) |  |

| Structure (SMILES) | Potency | viability (% of DMSO) |
| --- | --- | --- |
| COc1cc2c(c(OC)c1OC)-c1ccc(OC)c(=O)cc1[C@@H](NC(C)=O)CC2 |  | 22.2% (inactive) |
| COc1cc2nc(N3CCN(C(=O)c4ccco4)CC3)nc(N)c2cc1OC | 10.5 µM (active) |  |
| CS(=O)(=O)CCNCc1ccc(-c2ccc3ncnc(Nc4ccc(OCc5cccc(F)c5)c(Cl)c4)c3c2)o1 | 1.66 µM (active) |  |
| Cn1c(=O)c2c(ncn2C)n(C)c1=O |  | 117% (inactive) |
| O=C1c2c(O)ccc(O)c2C(=O)c2c(NCCNCCO)ccc(NCCNCCO)c21 | 0.662 µM (active) |  |
| CC#C[C@]1(O)CC[C@H]2[C@@H]3CCC4=CC(=O)CCC4=C3[C@@H](c3ccc(N(C)C)cc3)C[C@@]21C | 0.833 µM (active) |  |
| O=C(c1ccc(OCCN2CCCCC2)cc1)c1c(-c2ccc(O)cc2)sc2cc(O)ccc12 | 16.6 µM (active) |  |
| O=c1c(-c2ccc(O)cc2)coc2cc(O)cc(O)c12 | 5.9 µM (active) |  |
| Cn1ccc2cc3c(cc21)CCN3C(=O)Nc1cccnc1 | 14.8 µM (active) |  |
| COc1ccccc1N1CCN(CC(O)COc2cccc3ccccc23)CC1 (stereo not given) |  | 122% (inactive) |
| CC12CC3CC(C)(C1)CC(N)(C3)C2 | 18.7 µM (active) |  |
| CC(C)C(=O)Nc1ccc([N+](=O)[O-])c(C(F)(F)F)c1 | 3.32 µM (active) |  |
| CN1CCC(=C2c3ccccc3CC(=O)c3sccc32)CC1 | 9.35 µM (active) |  |
| CN1CCN(CCCN2c3ccccc3Sc3ccc(Cl)cc32)CC1 | 10.5 µM (active) |  |
| Clc1ccc(C(c2ccccc2Cl)C(Cl)Cl)cc1 (stereo not given) | 6.62 µM (active) |  |
| CS(=O)(=O)Nc1ccc([N+](=O)[O-])cc1Oc1ccccc1 |  | 103% (inactive) |
| Cc1cn([C@H]2C=C[C@@H](CO)O2)c(=O)[nH]c1=O |  | 122% [at 92.2 µM] (inactive) |
| C[C@@H]1CC(=O)NN=C1c1ccc(NN=C(C#N)C#N)cc1 | 18.7 µM (active) |  |
| NC12CC3CC(CC(C3)C1)C2 | 3.32 µM (active) |  |
| NC(=O)NO | 1.05 µM (active) |  |
